Sampled rows, rich in hits. Any-hit rate of the full collection: about 27%.
CYP2C19 activ: cytochrome P450 2C19 (human) activation; recombinant CYP2C19, luciferin-H EGE luminescence; active compounds read high; 0 = fully inhibited enzyme, 1 = untreated enzyme; 96,000 tested, under 10 active; P33261; activation factor at 5 µM;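 active = activation factor of at least 2 at 5 µM in the primary screen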
CYP2C9 activ: increases human cytochrome P450 2C9 activity | P11712 | recombinant CYP2C9, luciferin-H conversion, luminescence; active compounds read high; factor 1 = untreated enzyme, 0 = blocked | activation factor at 5 µM | actives 1.4% (n = 96,000);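 active = activation factor of 2 or more for CYP2C9 at a 5 µM dose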
Target sequence (P11712 whole entry, looked up): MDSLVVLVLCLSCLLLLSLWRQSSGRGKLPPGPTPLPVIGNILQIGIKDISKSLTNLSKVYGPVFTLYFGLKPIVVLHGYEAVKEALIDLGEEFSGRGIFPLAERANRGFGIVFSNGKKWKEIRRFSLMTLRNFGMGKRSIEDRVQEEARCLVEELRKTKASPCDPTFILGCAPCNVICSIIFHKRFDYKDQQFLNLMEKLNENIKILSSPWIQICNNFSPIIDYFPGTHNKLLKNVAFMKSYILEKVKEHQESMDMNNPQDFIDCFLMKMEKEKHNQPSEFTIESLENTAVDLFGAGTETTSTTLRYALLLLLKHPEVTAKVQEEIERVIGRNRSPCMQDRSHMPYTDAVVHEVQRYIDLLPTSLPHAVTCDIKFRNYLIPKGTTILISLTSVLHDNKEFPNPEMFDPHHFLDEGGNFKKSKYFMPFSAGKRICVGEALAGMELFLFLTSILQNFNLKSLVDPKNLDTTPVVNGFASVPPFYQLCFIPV
EphB4 ephrin blk: blocks human EphB4 binding to ephrin-B2. P54760. EphB4 LBD / TNYL-RAW-Alexa532 peptide, fluorescence polarization. inhibition, % at 7 µM. actives 0.15% (n = 97,000). AID 720;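 active = inhibition above the screen-wide mean inhibition plus 3 SD, cut at about 15% in these data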
CYP2C9 inhib: blocks human cytochrome P450 2C9; CYP2C9 Supersomes, luciferin-H conversion, luminescence; P11712; inhibition, % at 5 µM; actives 20% (n = 96,000);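 active = blocking of liver enzyme CYP2C9 beyond about 50% at 5 µM, limit read from the data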
CYP2C19 inh: human CYP2C19 inhibition. CYP2C19 Supersomes, luciferin-H EGE luminescence, 30 min. P33261. AID 778. inhibition, % at 5 µM. actives 21% (n = 96,000);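 active = CYP2C19 inhibition above a set limit at 5 µM in the primary screen, cut at about 50% in these data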
Numbers stand for hits; 0 = inactive; - = no result shown.

SMILES | CYP2C19 activ | CYP2C9 activ | EphB4 ephrin blk | CYP2C9 inhib | CYP2C19 inh
COc1ccc(C2(C(N)=O)CCCCC2)cc1OC | 0 | 0 | 0 | 0 | 0
COc1ccc(S(=O)(=O)Nc2ccccc2C(=O)NCc2ccco2)cc1 | 0 | 0 | 0 | 0 | 62
COC(=O)c1nnn(CC(=O)Nc2cccc(OC)c2)c1C(=O)OC | 0 | 0 | 0 | 63.0 | 0
O=C(COC(=O)c1cc[n+]([O-])cc1)Nc1ccc2c(c1)OCCO2 | 0 | 0 | 0 | 0 | 0
CCc1ccc(/C=N/NC(=O)c2cc(C3CC3)nc3ccccc23)s1 | 0 | 0 | 0 | 81 | 0
Cc1ccc(/C=C/C2=Cc3c(sc(NC(=O)CSc4n[nH]c(N)n4)c3C#N)C(C)(C)C2)o1 | 0 | 0 | 0 | 91 | 0
OCc1nn2c(c1Br)NC(c1ccccc1)CC2C(F)(F)F (stereo unspecified) | 0 | 0 | 0 | 74.2 | 71.4
CCCn1c(SCC(=O)Nc2ccccc2N2CCCCC2)nc2c1c(=O)n(C)c(=O)n2C | 0 | 0 | 0 | 98 | 79
Cn1c(=O)[nH]c(=O)c2c1nc(N1CCC(Cc3ccccc3)CC1)n2Cc1ccccc1 | 0 | 0 | 0 | 0 | 0
Cc1cc(N2CCN(c3ccccc3)CC2)nc(-c2ccccc2)n1 | 0 | 0 | 0 | 0 | 85.7
Cc1ccc(S(=O)(=O)c2ccc(C)cc2)cc1 | 0 | 0 | 0 | 0 | 0
Clc1ccc(C(c2nnnn2C2CCCC2)N2CCSCC2)cc1 (stereo unspecified) | 0 | 0 | 0 | 79 | 63
Cc1ccc(S(=O)(=O)CCSc2nc(C)cc(C)c2C#N)cc1 | 0 | 0 | 0 | 0 | 0
Cc1sc2nc(C3CC3)nc(N3CCN(S(=O)(=O)c4ccc(F)cc4)CC3)c2c1C | 0 | 0 | 0 | 59.2 | 0
O=C1C2CCCN2C(c2ccc(F)cc2)N1c1nccs1 (stereo unspecified) | 0 | 0 | 0 | 0 | 0
CCC(C(=O)NC1CCCC1)N(C(=O)Cn1nnc(-c2ccc(C)cc2)n1)C1CCCC1 (stereo unspecified) | - | - | 0 | - | -
Cc1cccc(NC(=O)N2CCN(Cc3ccccc3)CC2)c1 | - | - | 0 | - | -
O=C(OCC#CCSc1nnc(-c2cccc3ccccc23)o1)c1ccco1 | 0 | 2.1 | 0 | 0 | 0
O=C(Cn1cnc2ccccc2c1=O)c1ccccc1 | - | - | 0 | - | -
Clc1ccc(OCCN2CCCCC2)c(Cl)c1 | 0 | 0 | 0 | 0 | 0
CCC(Sc1nnnn1-c1ccccc1)C(=O)NC(C)c1ccccc1 (stereo unspecified) | 0 | 0 | 0 | 0 | 74.5
CCC(=O)c1c[nH]c(C(=O)NCCCN2CCOCC2)c1 | 0 | 0 | 0 | 0 | 0
CCCCCNC(=O)CN(c1ccc2c(c1)OCO2)S(C)(=O)=O | 0 | 0 | 0 | 0 | 0
COc1cccc(CN2CCN(C(=O)c3cccc4ccccc34)CC2)c1OC | 0 | 0 | 0 | 0 | 0
CCCCc1nc(NCCN2CCOCC2)c(C#N)c2c1COC(C)(C)C2 | 0 | 0 | 0 | 69.4 | 0
SMILES | CYP2C19 activ | CYP2C9 activ | EphB4 ephrin blk | CYP2C9 inhib | CYP2C19 inh
CCN(CC)c1nc(OCCNC(=O)Nc2ccccc2)nc(N(CC)CC)n1 | 0 | 0 | 0 | 88.3 | 0
COc1ccc(C2(CN(C(C)=O)C(C)=O)CCCC2)cc1OC | 0 | 0 | 0 | 0 | 52
Cc1noc(C)c1S(=O)(=O)Nc1ccc(C(=O)NCc2ccccc2)cc1 | 0 | 0 | 0 | 0 | 0
O=C(C1CC1)N1CCN=C1SCc1ccccc1Cl | 0 | 0 | 0 | 0 | 98
c1ccc(CSc2ncnc3c2cnn3Cc2ccccc2)cc1 | 0 | 0 | 0 | 0 | 0
CS(=O)(=O)N(CC(=O)N1CCN(c2ccc(F)cc2)CC1)c1ccc(F)c(Cl)c1 | 0 | 0 | 0 | 0 | 71
CC(=O)CC(C)(C)S(=O)(=O)c1ccc(NC(C)=O)cc1 | - | - | 0 | - | -
COc1ccc(S(=O)(=O)Nc2cc(C)nn2-c2ccccc2)cc1 | 0 | 0 | 0 | 97.9 | 0
O=C(Nc1nc2ccc(S(=O)(=O)N3CCCC3)cc2s1)c1cccs1 | 0 | 0 | 0 | 0 | 0
COCCn1nnnc1C(c1ccc(C(F)(F)F)cc1)N1CCOCC1 (stereo unspecified) | 0 | 0 | 0 | 0 | 0
COc1ccc(C2c3sc(=O)[nH]c3SC3C4CCC(C4)C23)cc1 (stereo unspecified) | 0 | 0 | 0 | 0 | 56
CCn1c(Cn2nnc(-c3ccccc3)n2)nnc1SCC(=O)Nc1ccc(N(C)C)cc1 | 0 | 0 | - | 0 | 0
Cc1cc(C)cc(-n2nnnc2SCC(=O)N2CCOCC2)c1 | - | - | 0 | - | -
Nc1nnc(SCc2cc3c(cc2Cl)OCO3)s1 | 0 | 0 | 0 | 0 | 70
O=C(CSCc1ccc(Cl)cc1)Nc1ccccc1C(=O)N1CCOCC1 | 0 | 0 | 0 | 0 | 0
NC(=O)N1CCN(C(=O)c2ccco2)CC1 | 0 | 0 | 0 | 0 | 0
COc1ccc(OC)c(CNCCNC(=O)c2ccco2)c1 | 0 | 0 | 0 | 0 | 73.1
COc1ccccc1-n1c(-c2ccc(NS(C)(=O)=O)cc2)n[nH]c1=S | 0 | 0 | 0 | 0 | 0
O=C(N/N=C/c1c[nH]c2ccccc12)c1ccn(Cc2ccc(Cl)cc2Cl)n1 | 0 | 0 | 0 | 70 | 57
CCNc1nc(SC)nc(N(C#N)CC(=O)OC)n1 | 0 | 0 | 0 | 0 | 0
CCn1c(-c2cc(-c3ccc(OC(C)C)cc3)nc3ccccc23)n[nH]c1=S | 0 | 0 | 0 | 96 | 74
Cc1cccc(/C=C2\CS/C(=C\c3cccc(C)c3)C2=O)c1 | 0 | 0 | 0 | 0 | 0
CC12CCC(C(=O)Nc3cc(Cl)ccc3Cl)(C/C1=N\O)C2(C)C (stereo unspecified) | 0 | 3.1 | 0 | 0 | 0
CCc1nc(C)cn1S(=O)(=O)c1cc(Cl)c(OC)cc1Cl | 0 | 0 | 0 | 0 | 0
O=C(c1ccc(Cl)c(S(=O)(=O)Nc2ccc(F)cc2)c1)N1CCN(c2ccccn2)CC1 | 0 | 0 | 0 | 69.8 | 66.7
Cc1ccc2nc(N3CCN(Cc4nnnn4Cc4ccccc4)CC3)c(C#N)cc2c1 | 0 | 0 | 0 | 88.9 | 78.5
CC(=O)c1cccc(NC(=O)Oc2ccccc2)c1 | 0 | 0 | 0 | 0 | 0
O=C1CC(N2CCN(S(=O)(=O)c3ccc(Cl)cc3)CC2)C(=O)N1CCc1ccccc1 (stereo unspecified) | - | - | 0 | - | -
Cc1nnc(NC(=O)CC(CN(C)S(=O)(=O)c2ccccc2)c2ccccc2)s1 (stereo unspecified) | 0 | 0 | 0 | 0 | 69.6
Cc1[nH]n(-c2ccc(Cl)cc2)c(=O)c1C=Nc1ccc(S(=O)(=O)N2CCOCC2)cc1 | 0 | 0 | 0 | 0 | 0
